# TDP1 cell CPT = DT40-hTDP1 cell growth loss with CPT; 420,000 compounds, 12% hits; Potency, µM (doses to about 46.2 µM), actives largely listed as inhibitors; chicken DT40 Tdp1-/-;hTDP1 cells + 20 nM CPT, ATP luminescence, 48 h; also: nearly all actives have a fitted effect of over 55% in size
#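 Chicken DT40 Tdp1-/- cells complemented with human TDP1, 400 cells/well, exposed to compounds plus 20 nM camptothecin for at least 48 h at 37 C; viability read as ATP content by CellTiter-Glo luminescence.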
# HepG2 viability = counter-screen for TGF-b inhibitors: cytotoxicity in HepG2 cells. AID 588856. HepG2 CAGA-GFP viability, ATP luminescence, 18 h. 410,000 compounds, 0.76% hits. Potency, µM (series often up to 46.1 µM), actives largely listed as cytotoxic
#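 CellTiter-Glo luminescence gave cytotoxicity after 18 hours at 37 degrees C. The cells were HepG2 CAGA-GFP in 1% FBS DMEM, stimulated with 500 pg/mL TGF-beta after compound addition. %Activity was normalised to no-cell wells (complete cell-killing) and DMSO (no toxicity), and curves were fitted and classified.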
# TGFb SMAD3 inh = blocks TGF-b signaling | HepG2 CAGA-GFP TGF-b/SMAD3 reporter, GFP fluorescence, 18 h; TGF-beta stimulated, 500 pg/mL final | Potency, µM (series often up to 46.1 µM), usual class: inhibitors | 410,000 compounds, 1.2% hits; also: nearly all actives have a fitted effect of over 65% in size
#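 HEPG2 CAGA-GFP reporter cells (1000/well, DMEM with 1% FBS) received compounds, then recombinant TGF-beta at 500 pg/mL final for 18 hours at 37 degrees C. Per-cell GFP summed per well was normalised to unstimulated and stimulated DMSO controls before curve fitting.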
# DT40 TDP1 no CPT = qHTS for Inhibitors of human tyrosyl-DNA phosphodiesterase 1 (TDP1): qHTS in cells in absence of CPT. 420,000 compounds, 15% hits. Potency, µM (top dose mostly 46.2 µM), actives largely listed as inhibitors. DT40 Tdp1-/- hTDP1 cells, no CPT, ATP luminescence, 48 h; also: nearly all actives have a fitted effect of over 55% in size
#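 Chicken DT40 Tdp1-/- cells stably complemented with human TDP1 were seeded at 400 cells/well with DMSO in place of 20 nM camptothecin. After compound pinning, cells grew at least 48 hr at 37 °C; viability read by CellTiter-Glo luminescence.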
# HT1080 IDH1KD tx = toxicity to HT-1080 IDH1 knockdown cells (counter line); HT-1080 IDH1 knockdown viability, ATP luminescence, 48 h; Potency, µM (titrated, usually from 46.1 µM), usual class: cytotoxic; 360,000 compounds, 2% hits
#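 In this qHTS, HT-1080 cells depleted of IDH1 are exposed for 48 h at 37 °C to compound titrations. Toxicity is scored from CellTiter-Glo luminescence, with DMSO as full viability and medium alone as none.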
# HT1080-NT tox = kills 2HG-producing HT-1080-NT fibrosarcoma cells; HT-1080-NT fibrosarcoma viability, CellTiter-Glo ATP luminescence, 48 h; Potency, µM (titrated, usually from 46.1 µM), most hits filed as cytotoxic; 360,000 compounds, 1.6% hits;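 also: NT is the 2HG producing partner of a matched IDH1 knockdown line; nearly all actives have a fitted effect of over 55% in size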
#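 HT-1080-NT fibrosarcoma cells (2HG-overproducing), 750 cells/well in RPMI with 5% FBS, dosed after 2 h and incubated 48 h at 37C. CellTiter-Glo luminescence normalized to DMSO and no-cell wells; concentration-response curves fitted and classed.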
# Hits are given with their value; n = inactive; u = inconclusive; x = not tested or not shown; [ ] = dose if it differs, or a comment. Sampled rows, rich in hits. Any-hit rate of the full collection: about 17%. Calls follow the shape of the dose curve; as a rule, active = well fitted curve in the direction sought with a large enough effect; inconclusive = small, poorly fitted or top-dose-only effect, or another doubt; inactive = no such curve, though single readings can be large; an effect the other way counts as inactive or inconclusive.
SMILES,TDP1 cell CPT,HepG2 viability,TGFb SMAD3 inh,DT40 TDP1 no CPT,HT1080 IDH1KD tx,HT1080-NT tox
COC(=O)c1cc(S(=O)(=O)NCCN2CCOCC2)cn1C,n,n,n,n,n,n
COc1ccc(Cn2c(O)c(C=Nc3ccccc3C(=O)O)c3ccccc3c2=O)cc1,14.6µM,n,n,10.3µM,n,n
COc1ccc(/C=C/C(=O)NCc2ccc(F)cc2)cc1S(=O)(=O)N1CCOCC1,n,n,n,n,n,n
CC(C)NC(=O)COc1coc(CN2CCN(c3cccc(Cl)c3)CC2)cc1=O,n,n,n,n,n,n
COc1ccc(N(C(=O)/C=C/c2ccccc2)C2=CC3CCC(C2)N3C)cc1 (stereo not drawn),u,n,n,u,n,u
CC1=C(CC(=O)c2ccc(Cl)cc2)C(=O)c2ccccc2C1=O,23µM,13µM,13µM,16µM,11µM,u
CSc1ccc(CN2CCN(C(=O)CC(C)C)CC2)cc1,n,n,n,n,n,n
CC(Sc1nnc(C2CC2)n1C)C(=O)Nc1ccc(N2CCOCC2)cc1 (stereo not drawn),n,n,n,n,n,n
O=C(Cc1cccc2ccccc12)N/N=C/c1ccc(O)c([N+](=O)[O-])c1,n,n,n,n,n,n
CC(C)Cn1c(N)c(C(=O)COC(=O)c2nccnc2N)c(=O)n(C)c1=O,n,n,n,n,n,n
CC(C)NC(=NCc1ccc(Cl)cc1Cl)Nc1ccccc1,13µM,n,u,5.17µM,n,u
O=C(Nc1ccc(N2CCCCC2)cc1)c1ccc2ccccc2n1,u,n,u,u,n,n
Cc1cc(C)nc(S[C@@H]2C[C@@H](C(=O)N3CCCN(C)CC3)N(Cc3cc(F)ccc3F)C2)n1,n,x,x,n,x,x
CCOC(=O)N1CCN(Cc2nc3cc(NC(=O)c4ccccc4OC)ccc3n2C(C)C)CC1,3.7µM,n,n,2.3µM,x,x
OCC1OC(n2cnc3c(SCc4ccccc4)nc(F)nc32)C(O)C1O (stereo not drawn),n,n,n,n,n,n
CC1Cc2cc(S(=O)(=O)N3CCN(c4ccc(Cl)cc4)CC3)ccc2N1C(=O)C1CC1 (stereo not drawn),16µM,n,u,13µM,n,n
COc1ccccc1CN1CCNC(=O)C1CC(=O)N(C)C1CCOCC1 (stereo not drawn),n,n,n,n,n,n
CC(C)Oc1ccc(CCN=C(N)N=C(N)N)cc1Cl,10µM,n,n,12µM,23µM,n
Cc1cccc(CN2[C@H](COC(=O)Nc3ccccc3)C=CS2(=O)=O)c1,u,n,n,u,n,n
COc1ccc(NC(=O)CSc2ccc(-c3ccccn3)nn2)cc1OC,23µM,n,n,16µM,n,n
CCCCCCCCCCCCCCCC[n+]1ccc(C)cc1,0.89µM,n,u,0.5µM,x,x
c1csc(CNc2nc(NCC3CCCCC3)c3sccc3n2)c1,5.8µM,n,u,9.2µM,u,u
CCn1c2ccc(OC)cc2c2nc3ccccc3nc21,u,n,n,11.6µM,u,n
O=C(CSc1ccccn1)Nc1ccc(NC(=O)CSc2ccccn2)cc1,n,n,n,n,n,n
C[C@H]1CN=C(N(C)C)N1CC1CCCCC1,n,n,n,u,n,n
SMILES,TDP1 cell CPT,HepG2 viability,TGFb SMAD3 inh,DT40 TDP1 no CPT,HT1080 IDH1KD tx,HT1080-NT tox
CC(C)COCc1ccc(O)c2ncccc12,0.92µM,n,10µM,0.651µM,10.3µM,20.6µM
CC(C)C1C(=O)N(Cc2cn(CC3CCCCC3)nn2)CCS(=O)(=O)N1Cc1ccc(-c2ccncc2)cc1 (stereo not drawn),n,n,n,u,n,n
CC1CN(C(=O)/C=C/c2ccc([N+](=O)[O-])s2)CC(C)O1 (stereo not drawn),u,10µM,u,15µM,u,u
COc1ccccc1Nc1nc(-c2ccccc2Cl)c2cc(Br)ccc2n1,3.7µM,n,n,2.3µM,x,x
COc1cccc2sc(Nc3nc(-c4cc5ccccc5oc4=O)cs3)nc12,4.61µM,n,n,4.61µM,2.06µM,5.17µM
Cc1ccc2nc(-c3ccccc3)cc(C(=O)N3CCN(S(=O)(=O)c4c(C)noc4C)CC3)c2c1,u,n,n,23µM,n,n
Cc1cccc(C(=O)Nc2cccc(C(=O)N/N=C/c3ccccn3)c2)c1,n,n,n,u,n,n
OC1c2cc(Cl)ccc2-c2c(Cl)cc(Cl)cc21 (stereo not drawn),u,n,n,u,n,u
CCCNc1nc(Nc2ccc(C)cc2)nc(N2CCCC2)n1,23.1µM,n,n,20.6µM,n,n
COc1cc2cc(CNc3ccccc3)c(=O)n(CC(=O)Nc3ccccc3)c2cc1OC,u,n,u,18.4µM,x,x
Fc1ccc(N2CCN(Cc3ccc4c(c3)CN(Cc3cccn3-c3cccnc3)CCO4)CC2)cc1,u,x,x,21µM,x,x
O=C(O)c1ccccc1-c1ccccc1C(=O)Nc1ccc2c(c1)CCC2,n,n,n,n,n,n
O=C(NCCc1nc2ccccc2[nH]1)/C(=C/c1ccc2c(c1)OCO2)NC(=O)c1ccccc1Cl,u,n,u,u,n,n
COc1ccc(CNc2ncncc2-c2ccc3c(c2)OCO3)c(OC)c1,n,x,x,u,x,x
CC(C)(C)N1CC(C(=O)Nc2ccc(C#N)cc2)CC1=O (stereo not drawn),n,n,n,n,n,n
Cc1cccc(C(=O)N/N=C/c2ccccn2)c1,u,n,u,14.6µM,u,n
CCCCCOC(=O)c1ccc(OC(=O)c2sc3ncn(Cc4cccc(F)c4)c(=O)c3c2C)cc1,n,n,n,n,x,x
COc1ccc(NC(=O)CN(c2cccc(C)c2C)S(=O)(=O)c2ccccc2)cc1OC,23µM,n,n,u,x,x

# Compound activity: PubChem BioAssay, National Center for Advancing Translational Sciences (NCATS)
